# Bm FixLJ act – activators of Burkholderia fixLJ two-component system | B. multivorans fixK-promoter GFP reporter, 18 h; stronger effect = higher value | z-score (no concentration beside the values) | 29,000 tested, 0.3% active | AID 1918990;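 active = replicate mean overnight rise in green fluorescent reporter signal, 3 or more SD over negative controls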
# The depositor's hits bear a star. Many of the other results were omitted from the sample, so hits are more common in it than they were.
SMILES,Bm FixLJ act
CCOC(=O)COc1ccc(C2C(C(=O)OC)=C(C)NC3=C2C(=O)c2ccccc23)cc1Cl (stereo unspecified),4.1*
CC1CCCCN1CCCNC(=O)Cn1ncc2c3ccccc3n(Cc3ccccc3F)c2c1=O (stereo unspecified),-0.46
CN1C(c2ccccc2Cl)C(C(=O)NCCO)C[C@@]1(C)C(=O)O (stereo partly specified),-1.3
COc1ccc(-c2noc(CN(C)CC3CCC(=O)N(C)C3)n2)cc1 (stereo unspecified),-0.82
Cc1ccccc1NC(=O)c1sc2nc3c(cc2c1N)CN(Cc1ccccc1)CC3,0.8
CC[C@H](NC(C)C)[C@H](O)c1ccc(O)c2[nH]c(=O)ccc12,-0.68
Cn1nc(CNC(=O)C2CCCCn3nnnc32)c2c(Cl)cccc21 (stereo unspecified),3.3*
Cn1nc(C(N)=O)c2c1CCN(C(=O)CCCOc1ccccc1)C2,-0.54
Cc1ccc(NC2=C(c3ccc(C(F)(F)F)cc3)C(=O)c3ccccc32)cc1C,3.3*
O=C(Cn1ncc2c3ccccc3n(Cc3cccc(Cl)c3)c2c1=O)NCCCc1ccccc1,19*
CSc1cccc(Nc2cc(C(=O)NCCc3ccc(Cl)cc3)c3ccccc3n2)c1,2
O=C(O)c1cc2c(s1)C1(CCN(C(=O)CCC3CCCC3)CC1)OCC2,-0.58
C#CCOc1ccc(C2C(C(=O)OC)=C(C)NC3=C2C(=O)c2ccccc23)cc1OCC (stereo unspecified),3.7*
CC(C)CC(=O)C1CCCN(C(=O)c2ccc(N3CC(n4cccn4)C3)nc2)C1 (stereo unspecified),1.5
CCCN1C(C(=O)c2ccccc2)=C(OC(=O)C(C)(C)C)c2ccccc2S1(=O)=O,0.47
Cc1ccc(CSc2oc(-c3ccco3)nc2S(=O)(=O)c2ccc(C)cc2)cc1,-0.02
COc1ccc(O)c(C2=Nc3ccccc3N=C(c3ccccc3)C2)c1,3.7*
COc1ccc(C2=C(N3CCN(c4cc(C)ccc4C)CC3)c3ccccc3C2=O)cc1,-0.78
CCC(NC(C)C)C(O)c1ccc(O)c(O)c1 (stereo unspecified),8.2*
O=C(Cn1cccn1)N1CCCN(c2nc(-c3ccccc3)no2)CC1,-0.23
CCCN(CCC)CCCNC(=O)Cn1ncc2c3ccccc3n(Cc3ccc(F)cc3)c2c1=O,-1.7
COc1ccccc1OCC(=O)Nc1c(C(=O)c2ccc(C)cc2)oc2ccccc12,-2.1
CCC(NC(=O)CCS(=O)(=O)c1ccccc1)c1cn2cccnc2n1 (stereo unspecified),-1.2
CC(C)c1nc(CN(C)C(=O)NCCCc2nc3ccccc3[nH]2)cs1,0.59
CCOC(C)c1ccc(-c2cc(OC(C)C)nc(N)n2)cc1 (stereo unspecified),0.75
SMILES,Bm FixLJ act
COc1ccc(CNC(=O)Cn2ncc3c4ccccc4n(Cc4cccc(Cl)c4)c3c2=O)cc1,24*
CCCc1cc(C(=O)NC2CCN(S(=O)(=O)c3ccccc3)CC2)n[nH]1,0.18
CCOC(=O)C1=C(C)NC(C)=C(C(=O)OC)C1c1cccc([N+](=O)[O-])c1 (stereo unspecified),-1.4
COc1ccc(CNC(=O)c2cc(Nc3ccc(OC)cc3OC)nc3ccccc23)cc1,1.4
COc1cccc(-c2nnc(-c3cc4cc(Cl)ccc4oc3=O)o2)c1,-0.27
CC(C)CN1CCOC2(CCN(C(=O)c3cc4c([nH]c3=O)CCCC4)CC2)C1,0.28
COCCNC(=O)CCn1c(=O)c2cc(OC)c(OC)cc2n(CC(=O)Nc2ccccc2OC)c1=O,4.6*
COc1ccc(OCC2CCCN(C(=O)c3ccc4nc(C)[nH]c4c3)C2)cc1 (stereo unspecified),3.4*
O=C(Cn1ncc2c3ccccc3n(Cc3cccc(Cl)c3)c2c1=O)NCCCN1CCCCC1,16*
Cc1ccc(Cn2c3ccccc3c3cnn(CC(=O)Nc4cc(Cl)ccc4C)c(=O)c32)cc1,-1.1
CN1C(C(=O)c2ccccc2)=C(NC(=O)c2ccc(F)cc2)c2ccccc2S1(=O)=O,7.5*
CCN1CCc2nc3sc(C(=O)c4ccccc4)c(N)c3cc2C1,26*
Cc1cc(C)n(-c2cccc(CN(C)C(=O)NCc3cncn3C3CC3)c2)n1,-0.4
Cc1ccc2c(c1)c(CNC(=O)N1CCN3C(=O)OCC3C1)nn2C (stereo unspecified),0.52
COc1cc(-n2cnnn2)ccc1NC(=O)CN1CC(c2ccccc2)CC1=O (stereo unspecified),-0.24
O=C(c1ccc[nH]1)N1CC2CCC(C1)N(Cc1ccccc1)C2=O (stereo unspecified),0.23
COC(=O)CN1C(C(=O)c2ccccc2)=C(OC(=O)c2ccc(F)cc2)c2ccccc2S1(=O)=O,1.6
COc1ccc(C2=C(N3CCN(c4cc(Cl)ccc4C)CC3)c3ccccc3C2=O)cc1,-0.7
CS(=O)(=O)N1CCn2nc(CNc3ncnc4ccsc34)cc2C1,-0.99
COc1ccc(OC)c(NC2=C(c3ccccc3)C(=O)c3ccccc32)c1,-0.05
Cc1ccccc1Cn1c2ccccc2c2cnn(CC(=O)NCc3cccc(Cl)c3)c(=O)c21,-1.5
C[C@H](N)[C@H](O)c1cccc(O)c1,-1.5
COc1ccc(NC(=O)CSc2oc(-c3cccs3)nc2S(=O)(=O)c2ccc(C)cc2)c(OC)c1,-1.3
CCCCC(=O)OC1=C(C(=O)c2ccccc2)N(C)S(=O)(=O)c2ccccc21,2.3
Cc1c(Cl)cccc1S(=O)(=O)N1CCC(O)C(C(=O)O)C1 (stereo unspecified),0.02
SMILES,Bm FixLJ act
CCOc1cc(Br)c(C2C(C(=O)OC)=C(C)NC3=C2C(=O)c2ccccc23)cc1OCC (stereo unspecified),-0.42
COc1ccc(Nc2c3c(nc4ccccc24)CCC3)cc1Cl,-3.5
CCc1nc2ccccc2n1CCC(=O)NCc1csc(N)n1,-1.2
CCN(CC)CCCNC(=O)Cn1ncc2c3ccccc3n(Cc3ccccc3)c2c1=O,-2
Cc1n[nH]c(C)c1CCNC(=O)N1CCN(C2CCCC2)C(=O)C1,-0.15
CCCCN(CCCNC(=O)c1cc(Nc2cccc(SC)c2)nc2ccccc12)Cc1ccccc1,3.2*
CCCn1cnnc1CNC(=O)Nc1cccc(-n2nnnc2C)c1,-0.34
COc1ccc(NC(=O)CSc2oc(-c3cccs3)nc2S(=O)(=O)c2ccccc2)c(OC)c1,3.7*
CCCCCCc1cc2cc(-c3nnc(-c4ccc(C)cc4)o3)c(=O)oc2cc1O,8.6*
COc1ccc(OCC2CCCN(C(=O)C3CCN(C(C)=O)CC3)C2)cc1 (stereo unspecified),2.1
Cc1nnsc1CN(C)C(=O)c1ccc2c(c1)CCCO2,-0.52
Cc1cc(N(C)CCn2ccnc2)nc(N2CCCCC2)n1,-0.83
CC(c1cc(-c2ccccc2)n[nH]1)N(C)Cc1nc2c(cnn2C)c(=O)[nH]1 (stereo unspecified),-1.5
Cc1nnc(SCC(=O)N2CCN(CC(C)C)C3CS(=O)(=O)CC32)o1 (stereo unspecified),-1.2
COc1ccc2c(c1)cc(C(=O)N1CC(O)C(Cc3cc(C)no3)C1)n2C (stereo unspecified),0.53
O=C(NCc1cc(-c2ccc(F)cc2)no1)C1CCCCn2nnnc21 (stereo unspecified),-1.8
Cc1cc(C)cc(NC(=O)CSc2oc(-c3ccco3)nc2S(=O)(=O)c2ccccc2)c1,-1.5
Cc1cc(C)n(CC(C)n2ccnc2-c2ccc(-c3ccn[nH]3)o2)n1 (stereo unspecified),0.58
CNc1nc(C(=O)N2CCCC(C(=O)c3nccn3C)C2)cs1 (stereo unspecified),-2.3
O=C(c1cc(C2CC2)[nH]n1)N1CC(O)C(Cc2ccnc3ccccc23)C1 (stereo unspecified),-1.6
Cc1[nH]c2ccccc2c1CCNC(=O)N(C)CCn1ccnc1C,-0.49
